assay: small molecules boosting NK-mediated OVCAR3 lysis – imaging, primary NK cells, calcein-AM imaging, primary screen (AID 1508625); details: OVCAR3 lysis by primary NK cells, at 5 µM; z-score: measured here: robust Z-score, single-point normalisation;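 further: compound given to NK cells 16 h before adding targets at 1.5 to 1 ratio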;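 on z-score: more negative robust z means stronger NK killing of tumor cells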

| Compound | corrected activity, negative = more killing [%] | z-score |
| --- | --- | --- |
| Cc1ccc([N+](=O)[O-])cc1NS(=O)(=O)c1ccc(Cl)cc1 | 4.17 | 1.33 |
| O=C(Cn1ccc([N+](=O)[O-])n1)Nc1ccc(I)cc1 | -4.86 | -1.51 |
| Cc1cc(C)nc(N=C(N)Nc2cccc(F)c2)n1 | 0.14 | 0.0433 |
| CCCOc1cccc(C(=O)Nc2ccc3nn(-c4ccc(OC)cc4)nc3c2)c1 | -3.41 | -1.21 |
| CC1=C(C(=O)OC(C)C(C)(C)C)C(c2ccccc2)NC(=O)N1 (stereo not drawn) | -4.55 | -1.71 |
| CCCn1c(C)nc2c(=O)oc3ccccc3c21 | 3.04 | 0.943 |
| CC(=O)Nc1ccc(N=Cc2ccc(C)cc2)cc1 | -3.8 | -0.8 |
| O=C(CCCn1c(=S)[nH]c2cc3c(cc2c1=O)OCO3)NC1CC1 | -7.46 | -1.98 |
| O=C(NC1CCCCCC1)c1coc(=O)c2ccccc12 | -2.46 | -0.781 |
| CSc1nnc2c(n1)OC(c1ccc(C(=O)O)cc1)Nc1ccccc1-2 (stereo not drawn) | -1.74 | -0.616 |
| CCOC(=O)c1ccc2c(c1)[C@@H]1C=CC[C@@H]1[C@H](c1ccccc1Br)N2 | 3.06 | 0.914 |
| CC(=O)Nc1ccc(N2C(=O)C3C4CC(C(Br)C4Br)C3C2=O)cc1 (stereo not drawn) | -2.24 | -0.796 |
| O=C1c2ccccc2C(=O)N1C1C(=O)N(c2cccc(C(F)(F)F)c2)C1c1ccc(F)cc1 (stereo not drawn) | -1.28 | -0.397 |
| N#CCCCSc1nnnn1-c1ccccc1 | -7.28 | -2.25 |
| CCCCOc1ccccc1C1NC(=O)NC(C)=C1C(=O)OCC(F)(F)F (stereo not drawn) | -3.61 | -1.36 |
| CC(=O)c1c(C(C)=O)c(C)n(-c2ccc(Cl)c(N)c2)c1C | -6.08 | -2.26 |
| CCC(C)NC(=O)Cn1c(=O)n(-c2cc(OC)cc(OC)c2)c(=O)c2sccc21 (stereo not drawn) | -7.6 | -2.16 |
| Cc1nc2ccccc2n1Cc1cccc2ccccc12 | -3.88 | -2.01 |
| CCOC(=O)c1cnc(SCc2ccccc2Cl)nc1N | -1.75 | -0.473 |
| COC(=O)c1ccc(COC(=O)c2ccncc2)cc1 | -0.707 | -0.393 |

| Compound | corrected activity, negative = more killing [%] | z-score |
| --- | --- | --- |
| COc1cc([N+](=O)[O-])ccc1N1C(=O)C2C3C=CC(CC3)C2C1=O (stereo not drawn) | 0.65 | 0.231 |
| Cc1ccccc1-n1nnnc1C(c1ccccc1)N(C)Cc1ccc(Cl)c(Cl)c1 (stereo not drawn) | -1.59 | -0.695 |
| CCCn1cnc2sc(C(=O)Nc3ccc(Oc4ccc5c(c4)C(=O)N(c4ccc6c(c4)OCO6)C5=O)cc3)c(C)c2c1=O | -4.94 | -1.8 |
| CCOc1ccc(C2C(=C(O)c3ccccc3)C(=O)C(=O)N2CCO)cc1 (stereo not drawn) | -2.61 | -0.996 |
| COc1cc2c(cc1NC(=O)COc1ccccc1F)oc1ccccc12 | 0.193 | 0.0792 |
| CC(C)(C)NC(=O)C(=O)NN=Cc1cccc(Br)c1 | -4.27 | -1.82 |
| O=c1oc(-c2ccc(Oc3ccc([N+](=O)[O-])cc3)cc2)nc2ccccc12 | -1.57 | -0.62 |
| O=C(Oc1ccccc1C(=S)N1CCOCC1)c1ccc([N+](=O)[O-])cc1 | 4.47 | 1.39 |
| O=C(c1cccc(NS(=O)(=O)Cc2ccccc2)c1)N1CCOCC1 | -1.7 | -0.945 |
| C=CCN1C(=O)C(=Cc2ccc(OCc3ccccc3Cl)c(OC)c2)SC1=S | -6.24 | -1.98 |
| COc1ccc(S(=O)(=O)N2CCN(C(=O)COc3ccc4ccccc4c3)CC2)cc1 | -2.15 | -0.961 |
| COc1ccc(OC)c(NC(=O)CSc2nc3c([nH]c4ccccc43)c(=O)n2C)c1 | -8.66 | -2.15 |
| O=C1C2C(c3ccc([N+](=O)[O-])cc3)OC3(C(=O)c4ccccc4C3=O)C2C(=O)N1c1ccc(Cl)cc1 (stereo not drawn) | -3.68 | -1.14 |
| O=C(Nc1ccc2nn(-c3cccc(Cl)c3)nc2c1)c1cccc2ccccc12 | -3.42 | -1.21 |
| CC1C2CCCN2CCN1Cc1cccc(Oc2ccccc2)c1 (stereo not drawn) | -1.23 | -0.537 |
| COc1ccc(CNCC2OCCc3ccccc32)cc1OC (stereo not drawn) | -5.1 | -1.95 |
| COC(=O)c1[nH]c(=O)c2ccccc2c1O | -4.14 | -1.63 |
| CC1CCC2C(=O)N(c3ccc(N4CC5(C)CC4CC(C)(C)C5)c([N+](=O)[O-])c3)C(=O)C2C1 (stereo not drawn) | -1.82 | -0.661 |
| COC(=O)c1ccc(C=NN2CCN(c3ccccn3)CC2)cc1 | -4.57 | -2 |

— PubChem BioAssay AID1508625 (Wald Lab, School of Medicine, Case Western Reserve …, 2021)
